# Compound activity as filed in PubChem BioAssay.
# Rows were chosen to be rich in hits. Some 4% of all compounds tested hit in one or more screens of this group.
# ERAP1 inh – inhibitors of human ERAP1 aminopeptidase | Q9NZ08 | recombinant ERAP1, Leu-AMC fluorescence, 60 min | inhibition, % at 10.7 µM | 340,000 tested, 0.15% active;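 active means mean replicate inhibition of at least 30%, or all replicates individually reaching that 30% level; inactive means mean below 30% and not every replicate reaching it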;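 further: 0% = neutral control wells and 100% = L-leucinethiol positive control wells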
# Target sequence (Q9NZ08 whole entry, looked up): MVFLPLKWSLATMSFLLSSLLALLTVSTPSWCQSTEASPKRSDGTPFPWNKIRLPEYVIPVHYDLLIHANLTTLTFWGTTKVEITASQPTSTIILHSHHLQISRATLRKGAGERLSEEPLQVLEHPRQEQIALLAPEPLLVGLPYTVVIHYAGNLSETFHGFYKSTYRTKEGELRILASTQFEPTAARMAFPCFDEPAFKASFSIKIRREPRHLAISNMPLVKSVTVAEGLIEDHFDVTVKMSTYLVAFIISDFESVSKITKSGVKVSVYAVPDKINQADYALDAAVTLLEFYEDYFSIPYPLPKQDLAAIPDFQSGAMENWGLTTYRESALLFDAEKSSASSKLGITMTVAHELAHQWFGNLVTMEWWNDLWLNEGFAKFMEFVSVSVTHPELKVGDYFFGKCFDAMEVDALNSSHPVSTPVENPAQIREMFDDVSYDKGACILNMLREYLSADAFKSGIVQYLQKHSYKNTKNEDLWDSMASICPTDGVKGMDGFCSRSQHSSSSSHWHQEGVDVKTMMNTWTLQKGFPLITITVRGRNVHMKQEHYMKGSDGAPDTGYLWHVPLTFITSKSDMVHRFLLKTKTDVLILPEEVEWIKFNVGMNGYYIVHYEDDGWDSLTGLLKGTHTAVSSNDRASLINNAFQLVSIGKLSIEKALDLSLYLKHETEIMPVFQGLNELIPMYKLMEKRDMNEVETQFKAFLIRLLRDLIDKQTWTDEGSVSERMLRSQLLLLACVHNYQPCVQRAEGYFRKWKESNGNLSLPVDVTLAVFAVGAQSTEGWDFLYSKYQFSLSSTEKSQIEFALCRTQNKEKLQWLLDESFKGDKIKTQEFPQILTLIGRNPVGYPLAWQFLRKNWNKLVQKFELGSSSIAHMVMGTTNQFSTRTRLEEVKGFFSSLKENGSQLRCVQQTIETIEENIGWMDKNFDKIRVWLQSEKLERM
# RAD52 anneal inh – RAD52 (human) annealing inhibition; 360,000 tested, 0.46% active; recombinant RAD52 DNA annealing, FRET fluorescence; AID 651710; inhibition, % at 18.7 µM; P43351;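 active means every replicate showing at least 50% inhibition; inconclusive means mean inhibition at least 50% but not in every replicate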
# FGF22 binding-1 – shifts melting point of recombinant human FGF22; recombinant FGF22 thermal shift, SYPRO orange fluorescence; percent of sucrose octasulfate shift, DMSO zero; activity (Tm shift, normalised), % at 9.99 µM; 340,000 tested, 1.5% active;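 active means mean Tm shift, scaled 0 neutral to 100 positive control, at about 1.3% or above, every replicate too, limit read from the data; inconclusive means no clear call, values can overlap the other calls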
# DENV2 CPE – DENV2-induced cell death inhibition. DENV2-infected cells, cytopathic effect rescue, plate reader. CPE inhibition, % at 9.99 µM. 350,000 tested, 1.7% active. AID 651640; in the data active means CPE inhibition above about 20%, passing the limit was not always enough; inconclusive means no clear call, values can overlap the other calls; tested in BHK-21 cells;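 further: 0% = median of neutral control wells and 100% = median of positive control wells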
# MLL AF4-AF9 inh – inhibitors of human MLL-AF4/AF9 interaction. AID 651704. inhibition, % at 10 µM. P42568. 350,000 tested, 0.47% active. AlphaScreen, biotin-AF4 peptide binding to FLAG-AF9;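 active means every replicate reaching a set inhibition limit, whatever the replicate mean, cut at about 25% in these data; inconclusive means mean inhibition reaches that limit but some replicates miss it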;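 further: 0% = plate neutral control median and 100% = total signal loss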
# FGF22 binding-2 – binders of human FGF22 by thermal shift | shares compounds with FGF22 binding-1 | recombinant FGF22 thermal shift, SYPRO orange fluorescence | thermal shift activity, °C (ΔTm) at 38 µM | 1,000 tested, 2% active | AID 720646;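 active means fitted rise in melting shift crosses a set limit at or below the top valid dose tested; inconclusive means flat fit at mid-level activity, or a poor quality fit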
# TSA no protein – counter-screen for FGF22 binders: compound-only thermal shift, no protein; AID 743019; compound-only SYPRO orange thermal shift counter-screen; 1,000 tested, 2% active; AC50, µM (doses to about 38 µM); shares compounds with FGF22 binding-1;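 active means rising signal whose fitted curve reaches the 0.54 level within the top valid dose, showing a melting point, actives reach about 13 µM in these data; inactive means the rest, including activity in the opposite direction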; further: value is where the raw curve crosses a fixed level and not half-maximal
# Numbers without * were called inactive; i = inactive; ? = inconclusive; . = no result shown.
SMILES,ERAP1 inh,RAD52 anneal inh,FGF22 binding-1,DENV2 CPE,MLL AF4-AF9 inh,others
Cc1ccc(OC(=O)N(C)C[C@@H]2OCc3ccccc3-c3c(n(C)c4ccccc34)C(=O)N([C@H](C)CO)C[C@@H]2C)cc1,-7,-1,0,11,5,
COc1ccc2nc(-c3ccc(CN4CCC(n5c(=O)[nH]c6cc(Cl)ccc65)CC4)cc3)c(-c3ccccc3)nc2c1,-1,38,0,-1,.,
O=C(Cc1ccccn1)N1CCCCN2[C@H](C1)[C@@H](c1ccc(C#Cc3ccccc3)cc1)[C@@H]2CO,-1,-38,0,-6,-12,
O=C1OCCC1C(=O)c1ccccc1 (stereo not given),0,-7,44*,-6,1,
C=CCc1cc(OC)c2c(c1)OCO2,0,-2,0,14,1,
O=c1[nH]c(=O)n(Cc2ccc(F)cc2)c(O)c1/C=N/Nc1ccccc1,1,-18,0,34*,?,
CN1CC(C(=O)c2ccc(Cl)cc2)C(c2ccc(N(C)C)cc2)C1 (stereo not given),0,-9,43,-2,40*,
Cc1cc(C(=O)CN2CCCC2)c(C)n1-c1ccc(F)cc1,-1,-9,0,-3,2,
COc1ccc(-n2c(C)cc(C(=O)C[N+]34CCN(CC3)CC4)c2C)cc1,17,5,43*,4,6,
O=C(NC[C@H]1CC[C@@H]2NC[C@@H]2O1)C1CCCC1,-2,-3,.,?,-4,
CCOP(=O)(OCC)c1cccc(OP(=O)(c2cccc([N+](=O)[O-])c2)c2cccc([N+](=O)[O-])c2)c1,.,-11,0,3,2,
COC(=O)C1=C(c2ccc(F)cc2OCc2ccccc2)C[C@@H]2CC[C@H]1N2C(=O)NCc1ccccc1,1,-9,0,68*,.,
COC(=O)[C@@H]1[C@@H](CO)[C@@H]2Cn3c(cccc3=O)[C@@H]2N1CC1CC1,-2,-7,0,?,-2,
O=C(O)[C@H]1[C@H](CO)[C@H]2Cn3c(ccc(-c4cccnc4)c3=O)[C@@H]1N2S(=O)(=O)c1ccccc1F,4,-4,0,-10,1,
CCCCn1c(=O)c(C=Nc2cc([N+](=O)[O-])ccc2OC)c(O)n(CCCCl)c1=O,-2,-28,43*,3,7,
O=S(=O)(NC1CCCC1)OCC(Cl)(Cl)Cl,-3,-17,0,27*,2,
O=c1[nH]c(=O)n(CCC2=CCCCC2)c(O)c1/C=N/Nc1ccccc1,-2,-39,0,4,-1,
COc1cccc(C2(O)CCN(CC(=O)Nc3nc(C)cs3)CC2)c1,0,-20,43*,2,-1,
O=c1oc2ccccc2c(O)c1C(c1ccccn1)c1c(O)c2ccccc2oc1=O,7,11,0,1,.,
CN(C)CC#Cc1ccc([C@H]2[C@@H](CO)N3CCCCN(C(=O)Cc4ccccn4)C[C@H]23)cc1,-1,31,0,30*,7,
CCOC(=O)C(c1c(O)c2ccccc2oc1=O)c1c(O)c2ccccc2oc1=O,-2,-17,1.8*,-1,-7,FGF22 binding-2=0.003;TSA no protein=i
COC(=O)[C@H]1[C@H](CO)[C@H]2Cn3c(ccc(C4=CCCCC4)c3=O)[C@@H]1N2Cc1ccccn1,3,-19,0,1,0,
C=CCc1ccc2c(c1)OCO2,0,-7,0,93*,.,
CCCC#Cc1ccc([C@@H]2[C@@H](CO)N3CCCCN(C(=O)Cc4ccccn4)C[C@H]23)cc1,0,-37,0,2,6,
CC1(C)CN(S(=O)(=O)OCC(Cl)(Cl)Cl)C(=O)N1,-1,-3,0,13,-1,
SMILES,ERAP1 inh,RAD52 anneal inh,FGF22 binding-1,DENV2 CPE,MLL AF4-AF9 inh,others
CC=Cc1ccc2n(c1=O)C[C@@H]1[C@@H](CO)[C@H](C(=O)OC)[C@H]2N1CC1CC1 (mixture of isomers),1,3,0,-1,-1,
Nc1cnn(-c2ccccc2)c(=O)c1Cl,2,-5,0,30*,-4,
C/C=C/c1ccc([C@@H]2[C@H]3CN(C(=O)Cc4ccncc4)CCCCN3[C@H]2CO)cc1,1,-110,1.3*,82*,-9,FGF22 binding-2=0.039;TSA no protein=i
COc1ccc(OC(=O)N(C)C[C@H]2OCc3ccccc3-c3c(n(C)c4ccccc34)C(=O)N([C@H](C)CO)C[C@@H]2C)cc1,-1,-4,-1,1,4,
CCN(CC)P(=O)(c1n(CC)cc[n+]1CC)N(CC)CC,109*,-4,0,-2,-3,
CC(C)c1ccc(-n2c(O)c(/C=N/NC(=O)c3ccccc3O)c(=O)[nH]c2=S)cc1,.,-45,1.4*,16,15,FGF22 binding-2=0.37;TSA no protein=i
COc1ccc2c3c([nH]c2c1)C(C)NCC3 (stereo not given),0,-24,0,4,30*,
C[C@@H]1CN([C@@H](C)CO)C(=O)c2c(c3ccccc3n2C)-c2ccccc2CO[C@@H]1CN(C)C(=O)Oc1ccccc1,-2,0,0,-4,2,
COC(=O)[C@@H]1[C@@H](CO)[C@@H]2Cn3c(cccc3=O)[C@H]1N2C(=O)C1CC1,-1,3,0,7,1,
CC[C@H]1C=C(C(=O)N[C@@]2(C(=O)O)C[C@H]2CC)[C@H]2CCC(=O)[C@H]2C1,0,6,0,2,-3,
c1cnc(N2CCNCC2)nc1,1,-1,0,-8,-2,
O=C(NCC1=C(c2ccc3ccccc3c2)C[C@@H]2CC[C@H]1N2Cc1ccco1)c1ccc([N+](=O)[O-])cc1,7,46,0,2,28*,
O=C(Cc1ccccn1)N1CCCCN2[C@H](CO)[C@H](c3ccc(-c4ccccc4)cc3)[C@H]2C1,-1,-7,0,-6,2,
O=S(=O)(NC1CCCCCCC1)OCC(Cl)(Cl)Cl,.,-5,0,34*,-1,
O=C(Cc1ccccn1)N1CCCCN2[C@@H](CO)[C@H](c3ccc(-c4ccccc4F)cc3)[C@@H]2C1,0,9,0,11,-6,
CCC(CO)(C(=O)OC1C[N+]2(C)CCC1CC2)c1ccccc1 (stereo not given),72*,-9,0,.,-2,
COc1ccc(C[C@H]2NC[C@H](O)[C@H]2OC(C)=O)cc1,1,-25,0,-12,-4,
NP(=O)(OCCCc1ccccc1)Oc1ccc(Cl)cc1 (stereo not given),-1,-4,0,20*,-3,
O=C(NCC1=C(c2ccc3ccccc3c2)C[C@@H]2CC[C@H]1N2Cc1ccco1)c1ccncc1,1,-6,0,-13,10,
O=C(Cc1ccccn1)N1CCCCN2[C@H](C1)[C@@H](c1ccc(-c3ccccc3)cc1)[C@@H]2CO,0,-21,0,21*,-6,
